# Compound activity: PubChem BioAssay, several laboratories
# SMARCA2 act – activators of SMARCA2 function. MG213 cells, MMTV-luciferase reporter, dexamethasone, overnight. activation, % at 9.1 µM. actives 1% (n = 370,000). AID 652017; in the data active means activation above about 7.8%
# Wnt bcat act – activates Wnt/beta-catenin signaling in a reporter cell assay; activator, plate reader; activation, % at 9.35 µM; actives 1.2% (n = 300,000); in the data active means activation above about 30%, passing the limit was not always enough
# esBAF inh – inhibitors of esBAF chromatin remodeling in mouse ES cells; Bmi1-luciferase knock-in reporter, 24 h; 100% = twice the neutral-well signal; reporter increase, % at 12.5 µM; actives 2% (n = 350,000); AID 602393; in the data active means activation above about 40%;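 further: a rise in the Bmi1 reporter signal indicates esBAF inhibition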
# MLL AF4-AF9 inh – MLL-AF4/AF9 protein interaction inhibition. P42568. actives 0.47% (n = 350,000). inhibition, % at 10 µM. AlphaScreen, biotin-AF4 peptide binding to FLAG-AF9. AID 651704;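 active means every replicate reaching a set inhibition limit, whatever the replicate mean, cut at about 25% in these data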
# FGF22 binding – FGF22 (human) thermal shift binding; Q9HCT0; recombinant FGF22 thermal shift, SYPRO orange fluorescence; percent of sucrose octasulfate shift, DMSO zero; activity (Tm shift, normalised), % at 9.99 µM; actives 1.5% (n = 340,000);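 active means mean Tm shift, scaled 0 neutral to 100 positive control, at about 1.3% or above, every replicate too, limit read from the data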
# Target sequence (Q9HCT0 whole entry, looked up): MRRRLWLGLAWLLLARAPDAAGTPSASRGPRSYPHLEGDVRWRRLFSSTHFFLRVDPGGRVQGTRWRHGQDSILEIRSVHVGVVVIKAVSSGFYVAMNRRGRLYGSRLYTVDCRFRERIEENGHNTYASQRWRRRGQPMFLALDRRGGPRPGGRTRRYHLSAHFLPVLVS
# MITF TRPM1 HTS – increases MITF-driven TRPM1 promoter luciferase signal; SK-MEL-5 TRPM1-promoter luciferase, 24 h; % of positive control, neutral wells = 0; activation, % at 12.5 µM; actives 0.75% (n = 300,000); AID 588334;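 active means mean activation of at least 80% with every replicate also reaching 80%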
# Numbers stand for hits; - = inactive; ? = inconclusive; . = no result given; ! = repeats disagree. The list is not random: actives were taken first. Their share in the collection is about 4.3%.
SMILES,SMARCA2 act,Wnt bcat act,esBAF inh,MLL AF4-AF9 inh,FGF22 binding,MITF TRPM1 HTS
COCC(=O)Nc1ccc2c(c1)C(=O)N(C)C[C@H](OC)[C@H](C)CN(Cc1ccccn1)[C@H](C)CO2,.,.,-,-,-,.
Cc1sc(NC(=O)Nc2ccccc2)c(C(N)=O)c1C,-,33.0,?,-,-,-
O=C(Nc1cccc(F)c1)N1CC(=O)N2[C@H](CO)[C@@H](c3ccc(C#CC4CC4)cc3)[C@@H]2C1,.,.,.,-,.,.
CN1CCN(C(=O)C[C@H]2CC[C@H]3[C@@H](COC[C@H](O)CN3CC3CCCCC3)O2)CC1,.,.,-,-,-,.
Nc1c(OS(=O)(=O)c2ccccc2)cccc1OS(=O)(=O)c1ccccc1,-,59.7,.,-,-,.
CCC(=O)NC[C@H]1[C@@H](c2ccc(C3=CCCC3)cc2)[C@H](CO)N1C(C)=O,.,.,-,-,-,.
Fc1ccccc1/C=N/Nc1ccc(Cl)nn1,-,-,54.9,-,-,-
CNc1nc(-c2ccc3c(c2)CCN3C(=O)c2ccc(F)cc2)cs1,-,-,52,.,.,-
O=C(CCc1c[nH]c2ccccc12)Nc1ccc(Nc2ccccc2)cc1,-,-,.,.,1.4,.
O=C(CN1CCOCC1)N1CC2(C1)[C@@H](c1ccccc1)[C@@H](CO)N2Cc1ccc(F)cc1,.,.,.,-,-,.
O=[N+]([O-])c1ccc(CNc2ccc(Cl)cc2)s1,-,-,-,30,-,.
Cc1ccc(SC[C@H](c2ccccc2)N2CCN(C)CCC2=O)cc1,-,-,51,.,.,-
CCCCc1nc2cc(C(=O)N3CCCCC3C(=O)OC)ccc2o1 (stereo not drawn),-,-,64,-,-,-
O=c1cc(-c2c(F)c(F)c(F)c(F)c2F)oc2ccccc12,-,-,-,-,-,-
O=C(Cc1ccncc1)NCC[C@@H]1CC[C@H](NC(=O)Nc2ccc(F)cc2)[C@@H](CO)O1,.,.,-,-,-,.
N#CC1CC(c2ccccc2)=NN1c1ccccc1[N+](=O)[O-] (stereo not drawn),-,-,52,-,-,-
CC(=O)c1cccc(Nc2ccc(-c3ccccc3F)nn2)c1,-,-,.,-,-,-
COc1cccc(/C=N/Nc2ccc([N+](=O)[O-])cc2)c1O,-,39.9,-,-,-,104.3
CCCC(=O)Nc1nnc(SCC(=O)N2CCCCC2)s1,-,-,-,-,-,-
O=C(NCc1ccco1)c1ccccc1,-,-,-,-,-,.
CCNC(=O)C[C@@H]1CC[C@H]2[C@H](COc3ccc(NS(=O)(=O)c4ccccc4C)cc3C(=O)N2C)O1,.,.,-,-,-,.
Cc1cccc(N/C=C/C(=C(C#N)C#N)N(C)C)c1,-,.,.,.,.,-
COc1ccc(-c2ccc(NC(=O)c3ccco3)cc2)nn1,-,-,-,-,1.8,-
COc1ccccc1Nc1nc(Cl)nc(NC(C)(C)C)n1,-,-,.,-,-,-
C/C(=C\c1ccccc1)CN1CCN(Cc2ccc(C)o2)C(CCO)C1 (stereo not drawn),-,-,-,-,44,-
SMILES,SMARCA2 act,Wnt bcat act,esBAF inh,MLL AF4-AF9 inh,FGF22 binding,MITF TRPM1 HTS
CC(C)NC(=O)Nc1ccc2c(c1)CC(=O)N([C@H](C)CO)C[C@@H](C)[C@H](CN(C)C(=O)Nc1cccc3ccccc13)O2,.,.,-,-,-,.
Cc1ccccc1OCC(=O)NNC(=O)CCN1C(=O)c2ccccc2C1=O,-,-,-,-,43.1,-
c1ccc(CSc2ncnc3c2ncn3C2CCCCO2)cc1 (stereo not drawn),-,-,84,-,.,100
CCOC(=O)[C@@H]1[C@H]2COc3cc(OC)ccc3[C@H]2N2C(=O)N(c3ccc(F)cc3)C(=O)[C@@]12C,-,-,-,?,-,-
CC1CCN(C(=O)Nc2ccc3nsnc3c2)CC1,-,.,?,.,.,100.1
CCN(CC)S(=O)(=O)c1cccc(-c2nnc(SCC(=O)N3CCC(C(=O)O)CC3)n2N)c1,-,-,.,-,-,-
CCOC(=O)C1(CCOc2ccccc2)CCN(Cc2ccc(-n3cccn3)cc2)CC1,-,-,-,-,44,-
Cn1cccc1/C=C1\CC(C(C)(C)C)C/C(=C\c2cccn2C)C1=O (stereo not drawn),-,-,-,.,.,.
Cc1ccc(CONC(=O)c2ccc(C)cc2)cc1,-,38,44,-,-,95
O=C(NC1=NCCS1)c1ccc(OCC2CCCO2)cc1 (stereo not drawn),-,40,-,.,.,-
O=C(NCCCn1ccnc1)/C(=C/c1ccco1)NC(=O)c1ccco1,-,-,-,-,-,.
COc1ccc(OCc2cc(C(=O)N3CCN(CC4CC4)CC3)no2)c(Cl)c1,-,-,-,-,-,-
O=C(NCC[C@@H]1CC[C@H](NC(=O)c2ccccc2F)[C@H](CO)O1)c1cnccn1,.,.,-,-,-,.
CCCOc1c(Br)cc(C2C3=C(CCCC3=O)N(CC)C3=C2C(=O)CCC3)cc1OC,-,-,44.4,-,-,-
COc1cc2c(cc1NC(=O)c1cccnc1)oc1ccccc12,-,.,72,.,.,-
COc1ccccc1C(=O)Nc1ccc(Br)c2cccnc12,-,-,-,-,-,.
Cc1noc(C)c1NC(=O)Nc1ccc2c(c1)C(=O)N([C@H](C)CO)C[C@H](C)[C@H](CN(C)C(=O)NC1CCCCC1)O2,.,.,-,-,-,.
CN=Cc1sc2ccccc2c1O,-,-,-,-,-,-
COC(=O)c1cnn(-c2cc(Oc3ccccc3)ncn2)c1N,-,.,-,.,.,-
O=C(COc1nncc2ccccc12)Nc1c(F)c(F)c(F)c(F)c1F,-,-,.,-,-,-
CN(C)c1ccc(/C=N/NC(=O)CCc2c[nH]c3ccccc23)cc1,-,-,.,-,43.9,-
CCOC(=O)c1cc(=O)n2c(nc3ccccc32)[nH]1,-,-,55,-,-,-
O=C(C[C@H]1CC[C@@H]2[C@H](COC[C@H](O)CN2CCc2ccccc2)O1)NCc1ccc(F)cc1,.,.,-,-,.,.
O=C(/C=C/c1ccccc1)c1ccc2ccccc2c1,-,-,68.2,-,-,-
C[C@H]1CN([C@@H](C)CO)C(=O)Cc2cc(NC(=O)Nc3ccc4c(c3)OCO4)ccc2O[C@@H]1CN(C)Cc1ccccc1,.,.,48.0,-,-,.
CCOc1ccc(C(=O)N(CC(=O)Nc2cccc(C)c2C)CC2CCCO2)cc1OC (stereo not drawn),-,51.5,-,-,-,-
Cc1cnc(N)nc1-c1ccccc1,-,-,-,-,43,.
CCOC(=O)/C(=C/c1ccc(OC(=O)c2ccncc2)cc1)C(C)=O,-,46,.,-,44,-
